PubChem BioAssay (Tox21)
Results filed as inconclusive are left out. Values without a mark were called inactive. Calls of active or inactive are those of the source. Calls come from the whole dose curve; as a rule, active = well fitted activation curve with a large enough effect in the repeat runs; inconclusive = weak or mixed curves; inactive = flat fitted curve, though single readings scatter.

Experiment: A CellTox Green Cytotoxicity Assay to monitor cytotoxicity in HEK293 cells - 24 hour (AID 1224875); note: nearly all actives have a fitted effect of over 45% in size
Conditions: CellTox Green fluorescence; series mostly up to 76.8 µM; activity change: at the top concentration
From the text: National Center for Advancing Translational Sciences [NCATS]
NIH Chemical Genomics Center [NCGC]
U.S. Environmental Protection Agency [EPA]
National Institutes of Environmental Health Sciences [NIEHS]
National Toxicology Program [NTP]
Cell-based models are critical for drug discovery. Determining the natural cytotoxic effects resulting from test compounds is an essential research activity. A CellTox Green Cytotoxicity Assay to monitor cytotoxicity in real time of continues cell culture during 40 hours of the compound treatment was used to screen Tox21 10K library compounds in Hek293 cells. CellTox Green Cytotoxicity Assay is a nonlytic, homogeneous, biofluorescent method to measure cytotoxicity in cell culture after experimental manipulation. The assay system uses a proprietary asymmetric cyanine dye that is excluded from viable cells but preferentially stains the dead cell's DNA. […] Viable cells produce no appreciable increases in fluorescence. Therefore, the fluorescence signal produced by the binding interaction with dead cell DNA is proportional to cytotoxicity.
The mixture of Hek293 cell suspension and reagents were dispensed at 600cells/6 ul/well in 1536-well tissue culture treated black solid bottom plates using a Multidrop dispenser. After the assay plates were incubated at a 37 C/5% CO2 incubator for 5 hours, 23 nL of compounds dissolved in DMSO, positive and negative controls was transferred to the assay plate by a pintool work station. The plates were incubated at 37 C for 40 hours. The fluorescence intensity were measured at 0h, 8h, 16h, 24h, 32h and 40h time points using ViewLux plate reader during compound treatment.
% is set by controls: 0 for no effect and ±100 for the full control effect; potency is the fitted concentration of half-maximal effect.

Row | SMILES | activity change | Potency
1 | Nc1ccn([C@H]2CS[C@@H](CO)O2)c(=O)n1 | -0.0527% | 
2 | CO[C@@H]1[C@@H](OC)[C@H](C)[C@@](O)(CC(=O)O)O[C@H]1[C@H](C)[C@H]1O[C@@]2(CC[C@@](C)([C@H]3CC[C@@](C)([C@@H]4O[C@@H]([C@H]5O[C@](C)(O)[C@H](C)C[C@@H]5C)C[C@@H]4OC4C[C@H](OC)[C@@H](OC)[C@H](C)O4)O3)O2)C[C@H](O)[C@H]1C (stereo not given in full) | 13.7% [at 35.3 µM, hits give high values] | 
3 | CCCCOCCOC(=O)c1cccnc1 | -10.8% [at 35.3 µM, hits give high values] | 
4 | CCN(CC)CCOC(=O)C(c1ccccc1)c1ccccc1 | 2.27% [at 35.3 µM, hits give high values] | 
5 | COc1ccc(CCN(C)CCCN2CCc3cc(OC)c(OC)cc3CC2=O)cc1OC | 9.71% [at 35.3 µM, hits give high values] | 
6 | COc1cc(C(C)=O)ccc1OCCCN1CCC(c2noc3cc(F)ccc23)CC1 | 9.43% [at 35.3 µM, hits give high values] | 
7 | CCC(=O)OCc1ccc(OC)cc1 | -12.3% | 
8 | CC(C)C(=O)OCCOc1ccccc1 | 8.32% | 
9 | COc1cc(OC)c2ccc(=O)oc2c1 | 1.02% | 
10 | Cc1ccc2c(c1[N+](=O)[O-])C(=O)c1ccccc1C2=O | 2.66% [at 35.3 µM, hits give high values] | 
11 | Cc1cccc(C)c1NC(=O)c1cc(S(N)(=O)=O)c(Cl)cc1O | -9.57% [at 35.3 µM, hits give high values] | 
12 | Cc1ccc(S(=O)(=O)NC(=O)NC2CCCCC2)cc1 | 2.29% [at 35.3 µM, hits give high values] | 
13 | C1=CCC2CC=CC2C1 (stereo not given) | 0.703% | 
14 | COc1cc(NS(=O)(=O)c2ccc(N)cc2)nc(C)n1 | 3.02% [at 35.3 µM, hits give high values] | 
15 | Cc1ccccc1S(N)(=O)=O | -5.87% | 
16 | COC(=O)c1sccc1S(N)(=O)=O | -6.32% | 
17 | COC1CCC=CO1 (stereo not given) | -1.27% | 
18 | C1CCCCC1 | 0.251% | 
19 | CC/C=C\C/C=C\C/C=C\CCCCCCCC(=O)OCC | -5.16% | 
20 | CC(=O)OCCC(C)CC(C)(C)C (stereo not given) | 0.461% | 

Row | SMILES | activity change | Potency
21 | O=C(O)/C=C/c1ccc(O)c(O)c1 | -10.8% | 
22 | COc1ccc(-c2cc(=S)ss2)cc1 | -13.9% [at 35.3 µM, hits give high values] | 
23 | COc1cc(NCc2ccc3nc(N)nc(N)c3c2C)cc(OC)c1OC | 7.58% [at 35.3 µM, hits give high values] | 
24 | CCCCCCCCCCCC(=O)OCC(O)CO (stereo not given) | -0.33% | 
25 | O=[N+]([O-])C1(Br)COCOC1 |  | 54.9 µM (active)
26 | CCCCCCC(O)CCOC(C)=O (stereo not given) | 16.6% [at 200 µM, hits give high values] | 
27 | CN1CCCN(C(c2ccccc2)c2ccc(Cl)cc2)CC1 (stereo not given) |  | 23.9 µM (active)
28 | O=C(NC(Cc1cc(=O)[nH]c2ccccc12)C(=O)O)c1ccc(Cl)cc1 (stereo not given) | -14.5% [at 35.3 µM, hits give high values] | 
29 | CCOc1ncc(F)c(=O)[nH]1 | 6.19% [at 35.3 µM, hits give high values] | 
30 | OCC(CO)n1cnc(-c2ccc(F)cc2)c1-c1ccnc(Oc2ccccc2)n1 | -12.9% | 
31 | O=C1OC[C@H](Cc2cccc(O)c2)[C@H]1Cc1cccc(O)c1 | -0.858% [at 35.3 µM, hits give high values] | 
32 | CCCc1nc2c(C)cc(-c3nc4ccccc4n3C)cc2n1Cc1ccc(-c2ccccc2C(=O)O)cc1 | -4.62% [at 35.3 µM, hits give high values] | 
33 | CCC1CCC(CCC(=O)O)C1 (stereo not given) | 0.0918% | 
34 | CC(C)(C)CCCCCCOC(=O)c1ccccc1C(=O)OCCCCCCC(C)(C)C | -5.99% | 
35 | CC(=O)OCC(C)C | -1.34% | 
36 | CC1CCCO1 (stereo not given) | -3.53% | 
37 | CNCc1ccc(NC(=O)c2c[nH]c3c2C(=O)CCC3)cc1 | -15.5% | 
38 | Nc1ccc(N=Nc2ccc(N)cc2)cc1 | -17.3% [at 35.3 µM, hits give high values] | 
39 | CC1CCc2nccnc21 (stereo not given) | 3.12% | 
40 | CCCCCc1ccco1 | 5.95% [at 35.3 µM, hits give high values] | 
